# Bioassay records from PubChem BioAssay.
# Most compounds without a hit are left out; they make up all but 19% or so of the library.
# HT1080 IDH1KD tx: HT-1080 IDH1 knockdown cell toxicity (counter line); HT-1080 IDH1 knockdown viability, ATP luminescence, 48 h; Potency, µM (highest dose often 46.1 µM), for the others: top-dose activity, negative = toxicity, most hits filed as cytotoxic; 360,000 compounds, 2% hits; AID 686971;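 note: potency is the fitted concentration of half-maximal effect; 0% = DMSO wells and -100% = cell-free medium wells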
#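 After a 2 h attachment period, IDH1KD HT-1080 cells took pin-transferred compound for 48 h at 37 °C; ATP-based luminescence after 10 min room-temperature reagent incubation reported viability.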
# HT1080NT lethal: kills 2HG-producing HT-1080-NT fibrosarcoma cells; HT-1080-NT fibrosarcoma viability, CellTiter-Glo ATP luminescence, 48 h; Potency, µM (top dose mostly 46.1 µM), without a hit: at the highest dose activity, negative = less viability, actives largely listed as cytotoxic; 360,000 compounds, 1.6% hits; AID 686970;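 note: NT is the 2HG producing partner of a matched IDH1 knockdown line; potency is the fitted concentration of half-maximal effect; 0% = DMSO-treated cells and -100% = media-only wells without cells; nearly all actives have a fitted effect of over 55% in size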
#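 750 cells/well, RPMI + 5% FBS; 2 h settle, compound pin-transfer, 48 h at 37 degrees C. CellTiter-Glo 10 min RT, luminescence. Normalized to DMSO and media-only wells.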
# ELG1 repair inh: inhibitors of ELG1-dependent DNA repair in HEK293T cells. 330,000 compounds, 2.3% hits. Potency, µM (series often up to 46.1 µM), for inactives: at the highest dose activity change, negative = inhibition, most hits filed as inhibitors. HEK293T ELG1-luciferase reporter, luminescence, 16 h; DNA damage induced by 5-fluorouridine; note: potency is the fitted concentration of half-maximal effect; nearly all actives have a fitted effect of over 55% in size
#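 Reporter activity after DNA damage by 5-fluorouridine is monitored. Compound-treated cells incubate 16 hr at 37 °C, then ONE-Glo is added for 30 min before luminescence reading.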
# DT40 TDP1 no CPT: qHTS for Inhibitors of human tyrosyl-DNA phosphodiesterase 1 (TDP1): qHTS in cells in absence of CPT; Potency, µM (top dose mostly 46.2 µM), without a hit: top-dose activity change, negative = growth inhibition, usual class: inhibitors; AID 686978, 2013; 420,000 compounds, 15% hits; DT40 Tdp1-/- hTDP1 cells, no CPT, ATP luminescence, 48 h; note: potency is the fitted concentration of half-maximal effect; nearly all actives have a fitted effect of over 55% in size
#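 Growth of hTDP1-complemented DT40 Tdp1-knockout cells is measured by ATP luminescence after at least 48 hr compound exposure at 37 °C, with DMSO substituting for the 20 nM CPT used in the parallel screen.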
# TDP1 cell CPT: growth inhibition of DT40 Tdp1-/-;hTDP1 cells with camptothecin (screen for TDP1 inhibitors); chicken DT40 Tdp1-/-;hTDP1 cells + 20 nM CPT, ATP luminescence, 48 h; Potency, µM (series often up to 46.2 µM), for inactives: at the top dose activity change, negative = growth inhibition, actives largely listed as inhibitors; 420,000 compounds, 12% hits; AID 686979; note: potency is the fitted concentration of half-maximal effect; nearly all actives have a fitted effect of over 55% in size
#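 Chicken DT40 Tdp1-/- cells stably complemented with human TDP1 were seeded at 400 cells/well in medium containing 20 nM camptothecin, exposed to pin-transferred compounds, and grown at 37 °C for at least 48 hr. Viability was read as ATP luminescence.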
# IL1B secr inh: inhibitors of inflammasome signaling (IL-1 beta secretion) | activity change, % at 57.5 µM | 360,000 compounds, 4.7% hits | THP-1 LPS/ATP IL-1B secretion, AlphaLISA, 16 h; hits give low values | AID 743279; in the data active = activity change below about -50%; inconclusive = mostly about -30% to -49%
#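 THP-1 cells pretreated 1 hr with compounds (up to 57.5 uM final), then stimulated with LPS (250 ng/mL final) plus ATP (1.25 mM final); secreted IL-1B measured by AlphaLISA after 16 hr, decreased signal indicating inhibition.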
# * marks the source's active call; other numbers are inactive results; ? = inconclusive; · = no result shown; ! = repeats disagree. Unless noted, calls come from the whole dose curve; as a rule, active = well fitted curve in the direction sought with a large enough effect; inconclusive = small, poorly fitted or top-dose-only effect, or another doubt; inactive = no such curve, though single readings can be large; an effect the other way counts as inactive or inconclusive. Unless noted, % is set by controls: 0 for no effect and ±100 for the full control effect.
SMILES,HT1080 IDH1KD tx,HT1080NT lethal,ELG1 repair inh,DT40 TDP1 no CPT,TDP1 cell CPT,IL1B secr inh
Cc1[nH]n(C(N)=S)c(=O)c1N=Nc1ccc(Br)cc1,-9%,-6%,?,16µM*,23µM*,9
Cc1ccc(NC(=O)C(c2ccc(Cl)cc2Cl)N2CCCC2)cc1 (stereo unspecified),-16%,-15%,0%,15µM*,23µM*,-14
O=C(N/N=C/C=C/c1ccccc1[N+](=O)[O-])c1cccs1,19%,13%,-11%,8.2µM*,?,4
O=C(NCCN1CCOCC1)c1cc(-c2ccccc2)nc2ccccc12,0%,-1%,·,?,-17%,-12
CCN(C(=O)COC(=O)C(C)(C)Oc1ccc(Cl)cc1)c1c(N)n(Cc2ccccc2)c(=O)[nH]c1=O,-2%,-8%,·,?,-15%,-10
O=C(NC1CCCCC1)C(c1cccnc1)N(C(=O)CCl)c1ccc(F)cc1 (stereo unspecified),10µM*,13µM*,21µM*,0.58µM*,0.52µM*,-103*
CCn1ncc(C2=NOC(C(=O)NCc3ccc(Cl)cc3)C2)c1C (stereo unspecified),6.3µM*,4.5µM*,20%,5.8µM*,5.8µM*,55
COc1ccc(C(=O)Nc2ccc(S(=O)(=O)N3CCCCC3C)cc2)c(OC)c1OC (stereo unspecified),?,?,?,16µM*,18µM*,-59*
COc1ccc(Nc2cc(C(=O)NCCCN3CCN(c4ccc(OC)cc4)CC3)c3ccccc3n2)cc1,·,·,·,8.2µM*,8.2µM*,·
COC(=O)COc1cccc2c(=O)n(CC(=O)N3CCC(C)CC3)ccc12,3%,17%,0%,-4%,3%,-61*
COCCNc1nc(-c2ccc(C(=O)N(C)C)cc2)nc2ccccc12,·,·,·,-29%,-17%,·
Cc1cccc(-n2c3nc(=O)[nH]c(=O)c-3cc3cc([N+](=O)[O-])ccc32)c1,?,?,-23%,-113%,4.6µM*,-101*
COc1ccccc1-c1cc2nc(C)c(CCC(=O)NCc3ccc(F)cc3)c(C)n2n1,6%,-1%,0%,?,?,16
Cc1ccc(OCc2nc(-c3ccc(C(=O)N4CCN(c5ccccc5F)CC4)cc3)oc2C)cc1,·,·,·,-4%,-1%,·
Cc1cccc(-c2ncc(CN3CCCC(CO)(Cc4ccccc4C)C3)cn2)c1 (stereo unspecified),-15%,-6%,-12%,-25%,23µM*,-3
CCOC(=O)c1sc(NC(=O)c2cccc(S(=O)(=O)N3CCN(C)CC3)c2)cc1C,?,?,-5%,?,-28%,8
COc1ccc(OCC(=O)Nc2ccc(S(=O)(=O)N3CCOCC3)cc2)cc1,0%,13%,0%,-19%,0%,-7
C[C@@H]1CN([C@H](C)CO)C(=O)c2cc(NS(=O)(=O)c3cn(C)cn3)ccc2O[C@H]1CN(C)C(=O)Nc1ccccc1,6%,7%,?,-22%,-5%,6
COc1cc(NC(=O)c2ccc(S(=O)(=O)N(C)c3ccccc3)cc2)cc(OC)c1,-12%,13%,23µM*,16µM*,?,-17
CCn1c(-c2ccccc2F)nc2cc(NC(C)=O)cc(C(=O)N(C)Cc3ccc4nccnc4c3)c21,·,·,·,-20%,?,·
COCC1CCCN(C(=O)c2cc(COc3ccc4ncccc4c3)on2)C1 (stereo unspecified),-25%,7%,1%,5.8µM*,7.3µM*,-6
CCc1ccc(NC(=O)C(=O)NCC(c2ccc3c(c2)OCO3)N2CCOCC2)cc1 (stereo unspecified),·,·,·,-9%,0%,·
CCCCNC(=O)C[C@@H]1C[C@@]2(C(=O)OCC)CCCC=C2N(Cc2ccc3c(c2)OCO3)C1=O,-1%,-3%,·,21µM*,?,-11
